D1 potentiator – potentiators of human D1 dopamine receptor; P21728; HEK293 TREx D1 cells, calcium flux, dopamine EC20 potentiation; potentiation, % at 10 µM; hit rate 0.036% among 360,000; AID 504651; in the data active means potentiation above about 30%; further: 0% is about no effect
Target sequence (P21728 whole entry, looked up): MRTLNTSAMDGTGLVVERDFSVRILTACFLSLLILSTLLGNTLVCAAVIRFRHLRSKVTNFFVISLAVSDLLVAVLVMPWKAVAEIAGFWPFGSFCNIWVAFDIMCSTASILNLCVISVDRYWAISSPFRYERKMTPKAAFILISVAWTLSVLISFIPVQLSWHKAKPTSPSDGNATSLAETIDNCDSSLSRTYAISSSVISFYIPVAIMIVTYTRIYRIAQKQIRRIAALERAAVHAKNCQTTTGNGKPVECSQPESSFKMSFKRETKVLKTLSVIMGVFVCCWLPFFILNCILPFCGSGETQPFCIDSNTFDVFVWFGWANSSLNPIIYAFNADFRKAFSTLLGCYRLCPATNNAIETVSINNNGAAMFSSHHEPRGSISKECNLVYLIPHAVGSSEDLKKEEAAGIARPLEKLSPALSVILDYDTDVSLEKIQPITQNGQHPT
D1 antagonist – blocks dopamine activation of the human D1 receptor. activity change, negative = inhibition, % at 10 µM. hit rate 3.2% among 360,000. AID 504652. HEK293 TREx D1 cells, calcium flux, dopamine EC80; hits give low values; in the data active means activity change below about -30%; further: on the % scale 0 is the no-effect control and ±100 the full control effect
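Compound effects on dopamine-evoked calcium signalling were measured in tetracycline-induced HEK293 Trex D1 cells. Dopamine at EC80 followed a 180 s compound pre-read, and fluorescence was tracked kinetically for 180 s more.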
DRD3 agonist – agonists of human D3 dopamine receptor. P35462. D3R DiscoveRx beta-arrestin cells, luminescence, 90 min. max activation, %. hit rate 0.58% among 410,000; in the data active means max activation above about 30%; further: 0% is about no effect
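Agonist-mode cell screen: cells plated at 1500/well and incubated overnight at 37 °C, then exposed to library compounds for 90 min at 37 °C. Detection reagent was added for 30–60 min at room temperature, and luminescence was read.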
D1 ag – human D1 receptor agonism; AID 504660; P21728; hit rate 1% among 360,000; activation, % at 2 µM; HEK293 T-REx D1 cells, calcium flux, agonist mode; in the data active means activation above about 30%; further: 0% is about no effect
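Agonism was scored from calcium flux recorded over 180 s (1 read/s) after pintool compound addition, following a 10-cycle baseline. Cells were inducible force-coupled HEK293 TREx D1, plated overnight at 30 C and loaded with no-wash calcium dye.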
DRD3 antagonist – blocks the human D3 dopamine receptor. P35462. hit rate 2.5% among 360,000. D3R cells, DiscoveRx beta-arrestin luminescence, antagonist mode; hits give low values. max response, negative = inhibition, %; in the data active means max response below about -50%; inconclusive means no clear call, values can overlap the other calls; further: on the % scale 0 is the no-effect control and ±100 the full control effect
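Cells expressing the human receptor were seeded at 1500 cells/well, incubated overnight at 37 degrees C in 5% CO2, then exposed to library compounds with dopamine controls for 90 minutes at 37 degrees C before luminescent detection.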
* marks the source's active call; other numbers are inactive results; ? = inconclusive; nt = not tested or not shown; ! = repeats disagree. In the library only some 6% were active in any assay of this set; here they are far more common.

SMILES | D1 potentiator | D1 antagonist | DRD3 agonist | D1 ag | DRD3 antagonist
O=C(NCCc1ccccn1)c1cccc(S(=O)(=O)N2CCCCCC2)c1 | -3 | 1 | 7 | 0 | 18
CC(=O)c1ccc(NC2=NS(=O)(=O)c3ccccc32)cc1 | -1 | -8 | -18 | 1 | nt
COC(=O)c1ccc(CN2CCCCC2)cc1 | -3 | -14 | -24 | 2 | -56*
Cc1cc2c(c(=O)n1CCc1ccccc1)C(C(C)C)C(C#N)=C(N)O2 (configuration not stated) | -12 | -32* | 3 | 3 | 40
O=C(NCCCN1CCN(c2ccc(F)cc2)CC1)C1COc2ccccc2C1 (configuration not stated) | -5 | -6 | -26 | 11 | nt
O=C(CCNS(=O)(=O)c1ccc2c(c1)CCCC(=O)N2)NCc1ccc(Cl)cc1 | -4 | -2 | 1 | 1 | nt
COC(=O)c1sccc1NC(=O)c1c(C)noc1C | -10 | 3 | 1 | 0 | 18
Cc1cccc(NCc2ccc(O)c3ncccc23)c1C | -6 | -1 | -20 | 0 | -27
COc1ccc(C2=NOC(CN3C(=O)c4ccccc4S3(=O)=O)C2)cc1 (configuration not stated) | -7 | -27 | 1 | 18 | 25
CCNc1nc(NCC)nc(-n2nc(C)cc2C)n1 | 1 | 2 | -10 | -1 | -13
C1CCN(CCC2CCCCN2)CC1 (configuration not stated) | nt | nt | -6 | nt | 20
O=C(Nc1ccc(Br)cc1)c1cc([N+](=O)[O-])cc([N+](=O)[O-])c1 | -3 | -37* | 1 | 19 | 0
Cc1cc(C(F)(F)F)c2sc(N)nc2n1 | -6 | -53* | 3 | 2 | 10
COC(=O)c1cc(Nc2cc(C)c3c(O)cccc3n2)cc(C(=O)OC)c1 | -6 | -26 | 14 | 8 | 37
Cc1nc2ccccc2c2oc(C(=O)NCCCN3CC(C)CC(C)C3)cc12 (configuration not stated) | -1 | 15 | -17 | 0 | -65*
CSc1ccccc1NC(=O)Nc1cccc(Cl)c1 | -21 | -40* | -29 | 16 | ?
Cc1ccc(C2=CC(=O)C[C@H](c3ccc4c(c3)OCO4)C2)cc1 | -1 | nt | -9 | 0 | -7
COc1ccc(N(C(=O)CNC(=O)c2cccs2)C(C(=O)NCC2CCCO2)c2ccccc2)cc1OC (configuration not stated) | -4 | -55* | 3 | 2 | 7
CCCCCCSc1cc(-c2nc3cnccn3c2NCc2ccccc2)ccc1OC | 3 | 11 | 51* | 1 | 131
COc1ccc(C(c2sc3nc(C)nn3c2O)N2CCN(Cc3ccccc3)CC2)cc1OC (configuration not stated) | -11 | -51* | 0 | 2 | 6
O=c1[nH]c(SCc2ccccc2F)nc2ccccc12 | -4 | -8 | 0 | 0 | 2
COc1ccc(-c2nc3cnccn3c2NCc2ccccc2)cc1SC1CCCCC1 | -1 | -12 | 40* | 6 | 97
Cc1ccc(C)c(C(=O)COC(=O)CCN2C(=O)C3C4CCC(C4)C3C2=O)c1 (configuration not stated) | -7 | -45* | 9 | 2 | 11
O=C(O)c1cc(N=Nc2c(O)ccc3ccccc23)cc(C(=O)O)c1 | 6 | -2 | 0 | 3 | -5
COc1ccc(NC(=O)CSc2nc3c([nH]c4ccccc43)c(=O)n2-c2ccccc2)c(OC)c1 | -6 | 8 | 8 | 2 | nt
SMILES | D1 potentiator | D1 antagonist | DRD3 agonist | D1 ag | DRD3 antagonist
Cc1ccc(CNC(=O)c2ccc(N3Cc4ccccc4Oc4ncccc43)s2)cc1 | -1 | 19 | 3 | -1 | nt
COc1ccc(Nc2nc3ccccc3n3nnnc23)cc1 | -4 | 3 | 0 | 2 | -90*
CCOc1ccc(CNC(=O)c2ccc(Sc3ccc(Cl)cc3)c(NC(C)=O)c2)cc1 | -2 | 20 | 0 | -2 | -21
NC1=NC(=O)/C(=C/c2ccsc2)S1 | -1 | -33* | -2 | 1 | 13
CCCCCn1nc(C(=O)N(CCOC)c2c(N)n(CCCC)c(=O)[nH]c2=O)c2ccccc2c1=O | -5 | -3 | -6 | -2 | -9
Cc1ccccc1-c1noc(-c2ccccc2C(=O)NCc2ccco2)n1 | -4 | 1 | 5 | 12 | -6
NC(=S)N/N=C/c1ccc(C23CC4CC(CC(C4)C2)C3)cc1 | 21 | 40 | -28 | 1 | -89*
Fc1ccc(Nc2nnc(C(F)(F)F)s2)cc1Cl | 3 | -24 | -10 | 25 | 4
OCCCCNCc1ccc(OCc2ccccc2Cl)cc1 | nt | nt | -8 | nt | -7
Cn1cccc1/C=C(/C#N)C(N)=S | -4 | -49* | -18 | 2 | -63*
NCCCC[C@H](N)C(=O)O | nt | nt | 11 | nt | nt
COc1ccc(-c2cc(C(=O)N/N=C(\C)c3cccnc3)c3ccccc3n2)cc1 | -3 | -58* | -39 | 0 | ?
CN(c1ccccc1)c1ccc(/C=N/N2CCOCC2)cc1 | -4 | 11 | -1 | 3 | -52*
COC(=O)c1sccc1NC(=O)Nc1cccc([N+](=O)[O-])c1 | -4 | -38* | -2 | 5 | 2
CN(c1ccccc1)S(=O)(=O)c1ccc(Cl)c(C(=O)Nc2ccc(-c3nc4ccccc4[nH]3)cc2)c1 | -10 | -30* | -4 | 5 | 19
COc1cccc(CNc2ccc(N3CCC(C)CC3)cc2)c1OC | 2 | -13 | -27 | -1 | -64*
Cc1cc(Cl)ccc1OCC(=O)NCCOC(=O)Nc1sc(=S)n(C)c1C | -12 | -11 | -7 | 0 | -9
O=C(O)c1cc2nc3c(c(C(F)(F)F)n2n1)CCCC3 | -4 | -24 | 1 | 2 | 5
COc1ccccc1N1CCN(S(=O)(=O)c2ccc(-c3coc(C)n3)cc2)CC1 | -3 | -7 | 4 | 0 | nt
CCOC(=O)c1cc([N+](=O)[O-])cc([N+](=O)[O-])c1Sc1ncnc2nc[nH]c12 | nt | nt | -25 | nt | -86*
CCCN(CCC)C(=O)C(CCC(=O)OCCCN1CCN(CCOC(=O)Cc2c(C)n(C(=O)c3ccc(Cl)cc3)c3ccc(OC)cc23)CC1)NC(=O)c1ccccc1 (configuration not stated) | nt | nt | -30 | nt | nt
CCOC(=O)[C@H]1[C@H]2COc3ccc(OC)cc3[C@@H]2N2C(=O)c3cc(OC)c(OC)cc3NC(=O)[C@@]12C | 1 | -17 | -11 | 3 | -61*
Cc1ccc(OCCCCCN2CCOCC2)c(Cl)c1 | nt | nt | -21 | nt | ?
Cc1ccc(Nc2ccc(-n3ccnc3)nn2)cc1C | -7 | 8 | -15 | 0 | -7

Compound activity deposited in PubChem BioAssay by National Center for Advancing Translational Sciences (NCATS).
